# HT1080-NT tox – qHTS for induction of synthetic lethality in tumor cells producing 2HG: qHTS for the HT-1080-NT fibrosarcoma cell line; HT-1080-NT fibrosarcoma viability, CellTiter-Glo ATP luminescence, 48 h; Potency, µM (top dose mostly 46.1 µM), for the others: top-dose activity, negative = less viability, usual class: cytotoxic; 1.6% of 360,000 active;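 further: NT is the 2HG producing partner of a matched IDH1 knockdown line; 0% = DMSO-treated cells and -100% = media-only wells without cells; nearly all actives have a fitted effect of over 55% in size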
#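 Luminescent CellTiter-Glo readout after 48 hours of compound exposure at 37 degrees C defined viability of HT-1080-NT cells. Activity was normalized to DMSO wells and cell-free media wells; concentration-response curves were fitted and assigned curve classes.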
# SW480 rereplic – A quantitative high throughput screen for small molecules that induce DNA re-replication in SW480 colon adenocarcinoma cells | Potency, µM (highest dose often 46.1 µM), for the others: top-dose re-replication activation, most hits filed as activators | 1.8% of 340,000 active | SW480 DNA re-replication, Hoechst DNA content imaging, 48 h; further: % of control where 0% means no effect; nearly all actives have a fitted effect of over 55% in size
#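 Image-based read-out: total Hoechst fluorescence of nuclei (405 nm excitation, 500-530 nm emission), with hits raising the fraction of high-intensity nuclei. SW480 colon cells incubated 48 hr with compounds at 37 C.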
# HT1080 IDH1KD tx – qHTS for induction of synthetic lethality in tumor cells producing 2HG: qHTS for the HT-1080-IDH1KD cell line; HT-1080 IDH1 knockdown viability, ATP luminescence, 48 h; 2% of 360,000 active; AID 686971, 2013; Potency, µM (top dose mostly 46.1 µM), without a hit: top-dose activity, negative = toxicity, usual class: cytotoxic;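 further: 0% = DMSO wells and -100% = cell-free medium wells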
#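 Knockdown cells (IDH1KD HT-1080) received compounds 2 h after plating at 750 cells/well and were kept 48 h at 37 °C in 5% FBS RPMI. A CellTiter-Glo luminescence read gave % activity for curve fitting.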
# MCF10A rerep – A quantitative high throughput screen for small molecules that induce DNA re-replication in MCF 10a normal breast cells; MCF 10A DNA re-replication, Hoechst nuclear intensity, 48 h; Potency, µM (highest dose often 46.1 µM), for the others: top-dose activity, positive = re-replication, actives largely listed as activators; 2.9% of 350,000 active; AID 624296, 2012; further: % of control where 0% means no effect; nearly all actives have a fitted effect of over 50% in size
# KB-V1 MDR tox – qHTS assay for MDR1-selective chemotherapeutics: Primary screen using the drug-selected MDR subline cells KB-V1; KB-V1 MDR cells viability, CellTiter-Glo, 72 h; Potency, µM (series often up to 46.1 µM), actives largely listed as cytotoxic; 3.4% of 400,000 active; AID 1347076, 2019; further: on the % scale 0 is the no-effect control and ±100 the full control effect; nearly all actives have a fitted effect of over 60% in size
#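 In this primary screen, KB-V1 cells overexpressing P-gp are incubated with library compounds (lowest to highest concentration) for 72 h at 37 degrees C before a luminescent ATP viability read.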
# KB-3-1 tox – qHTS assay for MDR1-selective chemotherapeutics: Primary screen using the parental adenocarcinoma cell KB-3-1; KB-3-1 viability, CellTiter-Glo ATP luminescence, 72 h; Potency, µM (series often up to 46.1 µM), usual class: cytotoxic; 1.4% of 400,000 active; AID 1347075, 2019; further: on the % scale 0 is the no-effect control and ±100 the full control effect; nearly all actives have a fitted effect of over 60% in size
#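 72 h, 37 °C compound treatment of KB-3-1 parental cells; CellTiter-Glo added, 10 min, luminescence read. Data corrected against DMSO-only plates and normalized before curve fitting.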
# * marks the source's active call; other numbers are inactive results; i = inactive; ? = inconclusive; / = not tested or not shown; [ ] = dose if it differs, or a comment. The list is not random: actives were taken first. Their share in the collection is about 7.9%. The call rests on the fitted dose curve; in most records, active means well fitted curve in the direction sought with a large enough effect; inconclusive means small, poorly fitted or top-dose-only effect, or another doubt; inactive means no such curve, though single readings can be large; an effect the other way counts as inactive or inconclusive. Potency means the concentration at half of the fitted maximal effect.
SMILES,HT1080-NT tox,SW480 rereplic,HT1080 IDH1KD tx,MCF10A rerep,KB-V1 MDR tox,KB-3-1 tox
COc1ccccc1NS(=O)(=O)c1cc(NC(=O)COc2ccccc2F)ccc1N1CCOCC1,3%,0%,2%,0%,4.6µM*,i
COc1cc2c(cc1OC)C(c1cc(C)ccc1C)CC(=O)N2 (stereo not given),-12%,0%,-4%,0.65µM*,?,i
O=S(=O)(CCSc1nc2ccccc2o1)c1nc2ccccc2s1,10µM*,4.6µM*,6.3µM*,?,i,i
CCOC(=O)c1ccccc1OC(=O)CS(=O)c1ccccc1[N+](=O)[O-] (stereo not given),-13%,14%,-7%,-16%,i,i
CC(C)(C)c1ccc(C(=O)N2CCN(CCNC(=O)C(=O)NCc3ccccc3)CC2)cc1,8%,-3%,2%,-1%,7.3µM*,i
Cc1cc(=O)oc2cc(NS(=O)(=O)c3ccccc3)ccc12,-1%,-6%,-2%,2%,i,i
CCN1CCN(C(=S)Nc2cccc(Cl)c2)CC1,2%,-1%,-10%,0%,i,i
O=C(NCC1CCCCC1)C1CCCN(C(=O)NC2CCCCC2)C1 (stereo not given),?,0%,6%,7%,4.1µM*,?
CCCCCC1CCC(C(=O)NNC(=S)NCC)CC1 (stereo not given),6.3µM*,-4%,3.2µM*,?,15µM*,?
Cc1cccc(Nc2ncnc3c2cnn3Cc2ccccc2)c1,-1%,-2%,-9%,2%,i,i
COc1ccc(Nc2nc(-c3ccc(OC)cc3)cs2)cc1,-11%,-2%,-3%,-7%,?,i
COC(=O)Nc1ccc2ccc3c(NC(=O)OC)ccc4ccc1c2c43,-16%,?,-27%,21µM*,/,/
Cc1cc(C(=O)N2CCCC(CO)(Cc3ccc(F)cc3)C2)c(C)o1 (stereo not given),9%,?,12%,23µM*,?,i
CCCOc1ccc(NC(=O)CNC(=O)c2cc(OC)cc(OC)c2)cc1OCCC,-1%,-10%,2%,11%,i,i
C/C(=N/Nc1nc(C)cc(C)n1)c1ccc(Br)cc1,-9%,?,-20%,-7%,?,i
O=C(Oc1ccc(Cl)c2cccnc12)c1cccc([N+](=O)[O-])c1,-10%,/,-1%,3.7µM*,i,i
COc1ccc(NC(=O)CSc2nc3ccccc3c(=O)n2CCC(=O)N2CCCCC2)cc1,0%,-1%,-11%,3%,?,i
CCN(CC)C(=O)c1oc2ccc(S(=O)(=O)N3CC(C)CC(C)C3)cc2c1C (stereo not given),?,-21%,?,?,?,i
COC(=O)c1ccccc1NC(=O)c1nn(-c2ccc(OC)cc2)c(=O)c2c1c1ccccc1n2C,/,/,/,/,i,i
CC(C)(C)c1cc(CCC(=O)NCc2ccncc2)cc(C(C)(C)C)c1O,-10%,-2%,-1%,13%,?,i
COC(=O)c1sccc1NC(=O)c1c(C)cc(=O)oc1C,-2%,-2%,-1%,4%,i,i
COc1cccc(NC(=O)Cn2c(=O)n(-c3ccccc3)c(=O)c3oc4ccccc4c32)c1,?,0%,?,16%,21µM*,?
O=C(Nc1ccc(F)cc1)C(Sc1nnc2ccccn12)c1ccccc1 (stereo not given),8%,7%,1%,-68%,5.8µM*,i
Cc1cc(-n2c(SCC(=O)NCCC3=CCCCC3)nc3n[nH]c(C)c3c2=N)ccc1Cl,18µM*,26%,?,21µM*,i,i

# Screening data deposited in PubChem by National Center for Advancing Translational Sciences (NCATS).
